Screening data from PubChem.
This is a sample that favours compounds with a hit; in the whole collection about 12% have one here.
G9a block = inhibitors of human histone lysine methyltransferase G9a; Q96KQ7; G9a H3K9 monomethylation, AlphaScreen, 2 h; Potency, µM (doses to about 102 µM), for the others: top-dose activity, negative = inhibition, usual class: inhibitors; actives 8.8% (n = 350,000); AID 504332; also: % is scaled to controls: 0 for no effect and ±100 for the full control effect; nearly all actives have a fitted effect of over 75% in size
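Quantitative HTS format: methyltransferase activity on a biotin-tagged H3K9 peptide is measured by AlphaScreen, using a rabbit anti-monomethyl-H3K9 antibody with streptavidin donor and anti-IgG acceptor beads. Final levels are 20 nM enzyme, 500 nM peptide, 20 uM SAM; 2 h RT.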
BAZ2B block = inhibitors of human BAZ2B bromodomain; Q9UIF8; AlphaScreen BAZ2B-H3K14Ac peptide displacement; Potency, µM (series often up to 114 µM), for inactives: at the top dose activity change, negative = inhibition, actives largely listed as inhibitors; actives 4.4% (n = 360,000); AID 504333; also: % is scaled to controls: 0 for no effect and ±100 for the full control effect; nearly all actives have a fitted effect of over 60% in size
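BAZ2B 50 nM plus b-H3(5-23)K14Ac 50 nM, PBS pH 7.4/0.01% Tween-20, 30 min RT; compound added (max 110 uM), 30 min RT; streptavidin donor/Ni-chelate acceptor beads 10 ug/mL final, 20 min dark; AlphaScreen read.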
HP1b binding inh = blocks HP1-beta chromodomain binding to methylated histone tails. AlphaScreen HP1-beta / biotin-H3K9me3 peptide binding. Potency, µM (top dose mostly 114 µM), for the others: at the highest dose activity change, negative = inhibition, actives largely listed as inhibitors. actives 0.56% (n = 390,000). AID 540317; also: nearly all actives have a fitted effect of over 70% in size
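Compound inhibition of the preformed complex between 50 nM HP1-beta and 50 nM biotinylated H3K9me3 peptide was read by AlphaScreen. Buffer was PBS pH 7.4 with 0.01% Tween-20. Incubations ran 30 min at room temperature, with 10 ug/mL donor/acceptor beads.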
Sfp inh = Sfp phosphopantetheinyl transferase inhibition; Q9F4F7; Biochemical Sfp PPTase activity, qHTS; Potency, µM, for the others: largest response in the series, negative = inhibition, hits mostly inhibitors; actives 3.5% (n = 310,000); AID 1490;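 also: the enzyme is Sfp with the accession as filed and its product quenches rhodamine fluorescence; 0% = enzyme reaction without inhibitor and -100% = no enzyme wells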
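Sfp 15 nM + cpd, 15 min RT; start w/ rhodamine-CoA 5 uM, BHQ-2-YbbR 12.5 uM (final); 50 mM Hepes pH 7.6, 10 mM MgCl2, 0.01% NP-40, 0.01% BSA; read 525/598 nm at 0 and 30 min.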
JMJD2A Tudor inh = blocks the human JMJD2A Tudor domain. O75164. Potency, µM (top dose mostly 114 µM), inactives show top-dose activity change, negative = inhibition, hits mostly inhibitors. AlphaScreen JMJD2A-Tudor / H3K4me3 peptide binding. actives 4.4% (n = 390,000). AID 504339; also: % is scaled to controls: 0 for no effect and ±100 for the full control effect; nearly all actives have a fitted effect of over 50% in size
PLK1 PBD block = PLK1 (human) polo-box domain binding inhibition; Potency, µM, for inactives: max response, negative = inhibition, most hits filed as inhibitors; Plk1 PBD binding of FITC phosphopeptide, fluorescence polarization; actives 2.8% (n = 360,000); P53350; also: series mostly up to about 57 µM; % is scaled to controls: 0 for no effect and ±100 for the full control effect; nearly all actives have a fitted effect of over 65% in size
The depositor's hits bear a star; ? = inconclusive; nt = not tested or not shown; [ ] = remark or other dose. Calls follow the shape of the dose curve; as a rule, active = well fitted curve in the direction sought with a large enough effect; inconclusive = small, poorly fitted or top-dose-only effect, or another doubt; inactive = no such curve, though single readings can be large; an effect the other way counts as inactive or inconclusive. Potency is read from the fitted curve at half-maximal effect.

SMILES	G9a block	BAZ2B block	HP1b binding inh	Sfp inh	JMJD2A Tudor inh	PLK1 PBD block
COC(=O)CCNC(=O)N1CCN(c2nnc(C)c3c(C)n(-c4ccc(Cl)cc4)nc23)CC1	12%[59 µM]	-9%	10%	nt	-10%	nt
O=C(Nc1ccc2c(c1)CCC2)c1cnc(Cl)c(Cl)c1	-3%	2%	6%	8%	-29%	21µM*
CCOC(=O)c1sc(=S)[nH]c1C	nt	nt	?	nt	14µM*	0%
CCCNC(=O)c1ccc2c(c1)N=C(CCC)c1ccccc1S2	-2%[59 µM]	6%	21%	nt	-10%	nt
Cc1ccc2c(c1)NC(=O)C(CC(=O)NCCN(C)C)O2 (configuration not stated)	45µM*	0%	49%	-21%	-15%	-10%
COc1cc(/C=N/N2CCCCC2)cc(OC)c1O	22µM*	-34%	-5%	45µM*	-26%	?
CCOC(=O)C1CCN(C(c2cc3ccc(C)cc3[nH]c2=O)c2nnnn2C2CCCCC2)CC1 (configuration not stated)	22µM*	-5%	7%	35µM*	-18%	-8%
Cc1ccc(/C=C/c2nc3sc(C(=O)O)c(C)c3c(=O)[nH]2)cc1[N+](=O)[O-]	7.1µM*	89µM*	-8%	79µM*	?	?
C#CCOCCOCCOCCNc1nc(N2CCN(C(=O)[C@H]([C@@H](C)CC)n3cc(CCCN=C(N)N)nn3)CC2)nc(N2CCN(C(=O)[C@H](Cc3ccc(O)cc3)n3cc(CCO)nn3)CC2)n1	45µM*	?	28%	-12%	?	-3%
CCc1nnc(NC(=O)CN2CCOCC2)s1	-24%	6%	-3%	?	?	-3%
Cc1ccc(S(=O)(=O)Nc2ccc(O)c(Sc3ncn[nH]3)c2)cc1	?	-16%	-4%	9%	-19%	-7%
COCCCNC(=O)c1cn(C)c(=O)c2cc(OC)c(OC)cc12	-7%[2.33 µM]	-1%	7%	11%	-12%	-4%
Cc1nnc(C)n1/N=C/C=C/c1ccccc1	3%	0%	6%	20%	-14%	-2%
COc1ccc(OC)c(NC(=O)N2CCCc3ccccc32)c1	nt	?	9%	15%	-33%	-1%
O=C(NC1(C(F)(F)F)NC(=O)N(Cc2ccco2)C1=O)c1cccnc1 (configuration not stated)	40µM*	11%	34%	?	-9%	-7%
COc1ccc(Cl)cc1NCCC(O)c1ccc(F)cc1 (configuration not stated)	35µM*	?	-1%	1%	?	-12%
COCc1c(Br)c(C)nc2sc3c(=O)[nH]nnc3c12	35µM*	56µM*	29%	-28%	-14%	?
O=C(Nc1ccc(N2CCOCC2)cc1)Nc1ccc(Cl)c(Cl)c1	7.1µM*	-10%	20%	-23%	-32%	-5%
CCc1ccccc1NC(=O)CN1CCN(C(=O)CNC(=O)Cc2cccc3ccccc23)CC1	?	0%	40%	nt	-12%	-3%
CN1CCC(=NNc2ncnc3sc4c(c23)CCCC4)CC1	-6%[59 µM]	?	3%	10µM*	?	-13%
CCc1nc(C(N)=O)c2[nH]c(=O)n(-c3ccccc3F)c2n1	0%[59 µM]	-5%	18%	1%	11%	5%
COc1ccc(CNC(C)C2COc3ccccc3O2)c(OC)c1 (configuration not stated)	10µM*	50µM*	?	-20%	3.5µM*	-5%
CCCOc1ccc(N2C(=O)CC(NCCc3ccc(S(N)(=O)=O)cc3)C2=O)cc1 (configuration not stated)	35µM*	2%	25%	5%	-7%	-10%
COc1ccc(C(=O)NC(Cc2c[nH]c3ccccc23)C(=O)O)cc1 (configuration not stated)	14%	0%	31%	12%	-15%	-6%
CC(C)OC(=O)CSc1nnc(Cc2ccccc2)n1Cc1ccco1	8.9µM*	6%	8%	22µM*	-12%	-8%
SMILES	G9a block	BAZ2B block	HP1b binding inh	Sfp inh	JMJD2A Tudor inh	PLK1 PBD block
O=Cc1c[nH]c2cccc(OCc3ccccc3)c12	6%[0.501 µM]	10%	-5%	nt	-17%	-9%
NNC(=S)Nc1cccc(-c2n[nH]c(=S)o2)c1	3.2µM*	-28%	0%	79µM*	?	-21%
O=C(NCc1ccccc1Cl)c1cnc2n(c1=O)CCS2	56µM*	-14%	38%	?	-11%	-11%
COc1ccc(-c2nnc3ccc(SCC(=O)N4CCCC4)nn23)cc1	50µM*	9%	43%	?	-9%	-2%
N#Cc1ccc(CN2CCN(C(=O)CNC(=O)Cc3cccc4ccccc34)CC2)cc1	50µM*	3%	30%	nt	-6%	-6%
CCOC(=O)c1cnc2ccc(OC)cc2c1NCc1ccccc1	191%	101%	115%	-8%	49%	0%
O=C(CC(NC(=O)OCc1ccccc1)c1nn[nH]n1)OCc1ccccc1 (configuration not stated)	nt	nt	nt	nt	nt	-8%
Nc1nc(SCc2ccccc2)c2[nH]cnc2n1	5%	3%	26%	14%	-18%	-5%
O=C(CCS(=O)(=O)c1cccc2nsnc12)Nc1ccc(F)cc1	10µM*	-1%	3%	nt	-21%	nt
Cc1cc(C(=O)Nc2sc3c(c2C#N)CCC(C)C3)no1 (configuration not stated)	19%[59 µM]	0%	39%	26%	-12%	-21%
O=C(C[C@H]1C/C=C\CC[C@@H](Cc2ccc(F)cc2)C(=O)OC[C@H]2CCCN2C1=O)N[C@@H](CO)Cc1ccccc1	nt	nt	14%	nt	-20%	-2%
COc1ccc(NC2CCCN(Cc3cccc4cnccc34)C2)cc1OC (configuration not stated)	?	?	-2%	5%	?	-25%
COc1ccc(/C=N/NS(=O)(=O)c2ccc(C)cc2)cc1OC(=O)c1ccccc1	-22%[59 µM]	79µM*	5%	3%	-32%	-9%
Cc1ccc2nc(-c3ccccc3)c(CC(=O)O)c(C(=O)O)c2c1	45µM*	?	21%	10%	-9%	-2%
CCOC(=O)C1CCN(C(=O)COC(=O)c2nc3nc(C)cc(C)n3n2)CC1	-1%	-6%	17%	nt	2%	-4%
CCN(c1ccccc1)S(=O)(=O)c1ccc(C(=O)Nc2nnc(C3CC3)o2)cc1	-25%	79µM*	15%	33%	-17%	-8%
